The values below come from PubChem BioAssay (NCATS).

Several values for one entry are separate records, joined by “and”; a condition that tells them apart may be missing. Equal entries are not always repeated. A number with no mark means an inactive call. Inconclusive results are not listed. Activity calls are given as the source filed them. Unless noted, calls follow the shape of the dose curve; as a rule, active = well fitted inhibition curve with a large enough effect; inconclusive = small, poorly fitted or top-dose-only effect; inactive = flat fitted curve, though single readings scatter. Where a SMILES comes first, the peptide text is derived from it. Bridges are numbered along the chain shown (N, C = ends).

Experiment [1] in a line: Drug repurposing screens with cells derived from glioblastoma tumor samples (AID 1345199). Also: nearly all actives have a fitted effect of over 40% in size. Also: potency is read from the fitted curve at half-maximal effect. As to activity, negative = cell killing: % is scaled to controls: 0 for no effect and ±100 for the full control effect. Conditions: GBM patient neurospheres viability, ATP luminescence, 48 h. The essentials:
(§1)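 Four patient lines of CD133+ GBM neurospheres were screened at several concentrations; hits were retested in those lines plus three slower-growing GBM lines, using 48-hour treatment and ATP-based viability.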

Experiment [2] concerns astro (control astrocytes). Described as above. Particulars: viability, ATP luminescence, 48 h; series mostly up to 45.9 µM. The essentials: as §1
For experiment [3], the target named is Nuclear receptor subfamily 1 group I member 2 (Rattus norvegicus) (UniProt Q9R1A7). Description: qHTS assay for small molecule activators of the rat pregnane X receptor (rPXR) signaling pathway (AID 651751; call rule not given here; also: 0% is about no effect). Conditions: rPXR reporter cells, luciferase (One-Glo), 24 h.
Chain of Nuclear receptor subfamily 1 group I member 2 (Rattus norvegicus) (Q9R1A7 whole entry, looked up): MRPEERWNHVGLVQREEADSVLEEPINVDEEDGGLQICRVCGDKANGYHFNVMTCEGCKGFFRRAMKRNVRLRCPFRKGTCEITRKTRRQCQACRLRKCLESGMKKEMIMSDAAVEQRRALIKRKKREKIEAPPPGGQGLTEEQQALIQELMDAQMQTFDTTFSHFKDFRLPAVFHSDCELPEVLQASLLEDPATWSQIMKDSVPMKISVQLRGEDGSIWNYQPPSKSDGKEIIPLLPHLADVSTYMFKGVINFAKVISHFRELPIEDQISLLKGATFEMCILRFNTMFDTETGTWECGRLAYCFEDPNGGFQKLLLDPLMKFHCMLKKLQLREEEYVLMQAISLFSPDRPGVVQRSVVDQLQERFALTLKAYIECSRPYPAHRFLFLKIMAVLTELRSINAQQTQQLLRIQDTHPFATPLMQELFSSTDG
Experiment [4] in a line: qHTS assay for small molecule activators of the human pregnane X receptor (PXR) signaling pathway (AID 720659; call rule not given here; also: 0% is about no effect). Particulars: DPX-2 HepG2 CYP3A4-luciferase, 24 h; series mostly up to 92.3 µM. (In qHTS, concentration-response curves come from the screen itself.)
The mark [5] stands for this setting: at 45.9 µM (top of the series), tumour line B.
Setting [6] is: at 45.9 µM (top of the series), tumour line D.
Setting [7] is: at 46 µM (top of the series), tumour line A.
The mark [8] stands for this setting: at 46.1 µM (top of the series), tumour line C.

For the compound `Cn1nnnc1SCC1=C(C(=O)O)N2C(=O)[C@@H](NC(=O)[C@H](OC=O)c3ccccc3)[C@H]2SC1`, the activity, negative = cell killing was -10.5% in experiment [1] (setting [5]), -17.5% in experiment [1] (setting [6]), -11.9% in experiment [1] (setting [7]) and -8.9% in experiment [1] (setting [8]). In experiment [2], the Potency result is “inactive”.

For the compound `CCOC(=O)Nc1ccc2c(c1)N(C(=O)CN(C)C)c1ccccc1CC2`, in experiment [1] (at 99.2 µM (top of the series), tumour line C), the activity, negative = cell killing was -30.7%. The Potency in experiment [1] (tumour line A) was 44.7 µM (active); in experiment [1] (tumour line D), 56.2 µM (active). Moreover, in experiment [2], the Potency entry was “inactive”.

Turning to `O=C(CO)[C@@H](O)[C@H](O)[C@H](O)CO`, the activity, negative = cell killing in experiment [1] (setting [5]) is -6.93%; in experiment [1] (setting [6]) it was 1.86%; in experiment [1] (setting [7]) it was -24.2%; in experiment [1] (setting [8]), 19%. The Potency result in experiment [2] is “inactive”.

Turning to `CN(C)Cc1ccccc1`, the activity, negative = cell killing in experiment [1] (setting [5]) is -9.24%; in experiment [1] (setting [6]), 4.8%; in experiment [1] (setting [7]) it was -29.4%; in experiment [1] (setting [8]) it was -2.01%. The Potency entry in experiment [2] is “inactive”. The max response in experiment [3] is 2.69%. Also, in experiment [4], the compound was called inactive.

For the compound `COC[C@H](c1ccc(C(F)(F)F)cc1)N1CCN(C2(C)CCN(C(=O)c3c(C)ncnc3C)CC2)C[C@H]1C`, the activity, negative = cell killing in experiment [1] (setting [5]) was -1.49%; in experiment [1] (setting [6]), -13.4%; in experiment [1] (setting [8]), 5.67%. Besides, the Potency in experiment [1] (tumour line A) was 11.2 µM (active). Besides, the Potency result in experiment [2] was “inactive”.

As to `COc1ccc(C(=O)Nc2ccccc2CCC2CCCCN2C)cc1` (centres undefined), the activity, negative = cell killing in experiment [1] (setting [5]) was -11.1%; in experiment [1] (setting [6]) it was -17.7%; in experiment [1] (setting [8]), -23.4%. Moreover, in experiment [1] (tumour line A), the Potency is 10 µM (active). Moreover, in experiment [2], the Potency entry was “inactive”.

With `CCC(=O)O`, the activity, negative = cell killing in experiment [1] (setting [5]) was 6.59%; in experiment [1] (setting [6]), -5.65%; in experiment [1] (setting [7]), -7.77%; in experiment [1] (setting [8]), 7.14%. Further, the Potency result in experiment [2] was “inactive”.

`C[C@H]1C[C@H]2[C@@H]3CCC4=CC(=O)C=C[C@]4(C)[C@@]3(F)[C@@H](O)C[C@]2(C)[C@@]1(O)C(=O)CCl`: the activity, negative = cell killing in experiment [1] (setting [5]) is 1.74%; in experiment [1] (setting [6]) it was -15.9%; in experiment [1] (setting [8]) it was 12.3%. In experiment [1] (tumour line A), the Potency was 35.5 µM (active). Besides, the Potency entry in experiment [2] is “inactive”.

Turning to `NNc1nnc(Cc2ccncc2)c2ccccc12`, the activity, negative = cell killing was -17.7% in experiment [1] (setting [5]), -26.1% in experiment [1] (setting [6]) and -26.3% in experiment [1] (setting [8]). In experiment [2], the Potency result is “inactive”.

With `CC#CCC(C)[C@H](O)/C=C/[C@@H]1[C@H]2C/C(=C/CCCC(=O)O)C[C@H]2C[C@H]1O` (some centres undefined), the figures for the activity, negative = cell killing in experiment [1] (setting [5]), in experiment [1] (setting [6]) and in experiment [1] (setting [8]) were -8.92%, -4.73% and -5.69%, respectively. For the same compound, the Potency in experiment [1] (tumour line A) is 17.8 µM (active). Further, the Potency entry in experiment [2] is “inactive”.

Take `NCCCC[C@H](NC(=O)[C@@H]1CCCN1C(=O)[C@@H]1CSSC[C@H](NC(=O)CNC(=O)CNC(=O)CN)C(=O)N[C@@H](Cc2ccc(O)cc2)C(=O)N[C@@H](Cc2ccccc2)C(=O)N[C@@H](CCC(N)=O)C(=O)N[C@@H](CC(N)=O)C(=O)N1)C(=O)NCC(N)=O` (H-GGGCYFQNCPKG-NH2; disulfide 4-9): the activity, negative = cell killing was -8.67% in experiment [1] (setting [5]), 3.33% in experiment [1] (setting [6]), -28% in experiment [1] (setting [7]) and 22.1% in experiment [1] (setting [8]). In addition, the Potency entry in experiment [2] was “inactive”.

Regarding `CC(=O)O[C@H]1C[C@@H]2CC[C@@H]3[C@H](CC[C@@]4(C)[C@H]3C[C@H](N3CC[N+](C)(C)CC3)[C@@H]4OC(C)=O)[C@@]2(C)C[C@@H]1N1CC[N+](C)(C)CC1`, the activity, negative = cell killing in experiment [1] (setting [5]) is -3.42%; in experiment [1] (setting [6]) it was 1.51%; in experiment [1] (setting [8]), 2.56%. Further, the Potency result in experiment [2] was “inactive”.

On to `NC(=O)C[C@@H](N)C(=O)O`, for which the activity, negative = cell killing in experiment [1] (setting [5]) was 8.61%; in experiment [1] (setting [6]), -4.07%; in experiment [1] (setting [7]) it was 26.7%; in experiment [1] (setting [8]) it was 22.9%. Besides, the Potency result in experiment [2] is “inactive”.

As for `C1CNCCN1`, the activity, negative = cell killing is -11% in experiment [1] (setting [5]), -24.6% in experiment [1] (setting [6]), -15.8% in experiment [1] (setting [7]) and -0.46% in experiment [1] (setting [8]). For the same compound, the Potency result in experiment [2] was “inactive”.

Regarding `C[C@H](CSC(=O)c1ccccc1)C(=O)N1C[C@@H](Sc2ccccc2)C[C@H]1C(=O)O`, the activity, negative = cell killing is -6.07% in experiment [1] (setting [5]), 2.27% in experiment [1] (setting [6]), -16.6% in experiment [1] (setting [7]) and -10.8% in experiment [1] (setting [8]). Also, the Potency entry in experiment [2] was “inactive”.

As for `O=P(O)(O)OC(CO)CO`, the activity, negative = cell killing is -13.5% in experiment [1] (setting [5]), 14.6% in experiment [1] (setting [6]), -6.76% in experiment [1] (setting [7]) and 3.76% in experiment [1] (setting [8]). Also, in experiment [2], the Potency result was “inactive”.

Turning to `Cc1[nH]cnc1C[C@H]1CCc2c(C)c3ccccc3n2C1=O`, the activity, negative = cell killing is 11.6% in experiment [1] (setting [5]), -27.1% in experiment [1] (setting [6]), -27.2% in experiment [1] (setting [7]) and 1.77% in experiment [1] (setting [8]). The Potency entry in experiment [2] is “inactive”.

As for `CCCC1([C@H](O)C/C=C/[C@H]2[C@H](O)CC(=O)[C@@H]2CCCCCCC(=O)OC)CCC1`, the activity, negative = cell killing was 0.947% in experiment [1] (setting [5]), -12.7% in experiment [1] (setting [6]) and -22% in experiment [1] (setting [8]). In experiment [1] (tumour line A), the Potency is 20 µM (active). For the same compound, the Potency result in experiment [2] was “inactive”.

`C[C@]12CC[C@@H]3c4ccc(OS(=O)(=O)O)cc4CC[C@H]3[C@@H]1CCC2=O`: the values for the activity, negative = cell killing in experiment [1] (setting [5]), in experiment [1] (setting [6]) and in experiment [1] (setting [8]) were -10.8%, 4.49% and -5.66%, respectively. Also, the Potency entry in experiment [2] was “inactive”.

For `O=S(O)CNc1ccc(S(=O)(=O)c2ccc(NCS(=O)O)cc2)cc1`, the activity, negative = cell killing in experiment [1] (setting [5]) is -3.7%; in experiment [1] (setting [6]), 0.377%; in experiment [1] (setting [7]), -17.9%; in experiment [1] (setting [8]) it was -2.81%. For the same compound, the Potency entry in experiment [2] is “inactive”.

Turning to `CN(C(=O)CO)c1c(I)c(C(=O)NCC(O)CO)c(I)c(C(=O)NCC(O)CO)c1I` (centres undefined), the activity, negative = cell killing in experiment [1] (setting [5]) is -7.14%; in experiment [1] (setting [6]), -10.4%; in experiment [1] (setting [8]), -4.09%. Moreover, in experiment [2], the Potency result was “inactive”.

With `COCC1=C(C(=O)OC(C)OC(=O)OC(C)C)N2C(=O)[C@@H](NC(=O)/C(=N\OC)c3csc(N)n3)[C@H]2SC1` (some centres undefined), the activity, negative = cell killing is -23.6% and -15.3% in experiment [1] (setting [5]); 14.5% and -3.43% in experiment [1] (setting [6]); -24.7% in experiment [1] (setting [7]); 0.117% and 4.67% in experiment [1] (setting [8]). For the same compound, the Potency result in experiment [2] was “inactive”.

Regarding `CCCCCCCCCC(=O)O`, the activity, negative = cell killing is -8.75% in experiment [1] (setting [5]), -10.5% in experiment [1] (setting [6]), -20.2% in experiment [1] (setting [7]) and -4.57% in experiment [1] (setting [8]). The Potency entry in experiment [2] is “inactive”. In addition, the max response in experiment [3] is -3.39% and -5.8%. Moreover, the outcome in experiment [4] was inactive.
